Data taken from paper PMC5700166.
Residue numbers refer to the chain shown, from its start.

What was measured:
Experiment in all cases: protein-binding microarray (PBM); PBM: ~300 nM protein, 6 mM HEPES pH 7.8, 80 mM KCl, 0.5 mM EDTA, 0.5 mM EGTA, 6% glycerol, 35 ng/ul poly-dIdC, 1% milk, 1 h, room temperature; Ap Aiptasia and Nv Nematostella (sea anemones) / Co Capsaspora / Aq Amphimedon (sponge) / Dm Drosophila / Hu human; RHD is the Rel homology domain; high values mean tight binding
Conditions in all cases: dsDNA, one strand shown
[1] = target: T1, GST-Ap-NF-kB RHD (Exaiptasia pallida (Aiptasia), UniProt A0A913YAJ5 2-422)
T1 sequence: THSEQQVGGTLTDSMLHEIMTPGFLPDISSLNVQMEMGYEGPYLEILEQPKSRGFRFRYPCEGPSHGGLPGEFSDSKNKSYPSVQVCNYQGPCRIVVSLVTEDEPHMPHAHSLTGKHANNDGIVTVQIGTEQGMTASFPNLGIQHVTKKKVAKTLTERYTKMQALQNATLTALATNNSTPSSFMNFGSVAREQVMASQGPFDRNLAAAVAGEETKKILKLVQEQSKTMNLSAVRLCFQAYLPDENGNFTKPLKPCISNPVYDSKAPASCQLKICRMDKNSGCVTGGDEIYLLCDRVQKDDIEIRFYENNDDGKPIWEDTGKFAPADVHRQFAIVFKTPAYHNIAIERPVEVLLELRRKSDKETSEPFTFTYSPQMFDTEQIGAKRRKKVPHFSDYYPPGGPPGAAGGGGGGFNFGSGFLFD

[2] = target: T2, GST-Nv-NF-kB (Cys allele) (Nematostella vectensis, UniProt E5G601 2-411)
T2 sequence: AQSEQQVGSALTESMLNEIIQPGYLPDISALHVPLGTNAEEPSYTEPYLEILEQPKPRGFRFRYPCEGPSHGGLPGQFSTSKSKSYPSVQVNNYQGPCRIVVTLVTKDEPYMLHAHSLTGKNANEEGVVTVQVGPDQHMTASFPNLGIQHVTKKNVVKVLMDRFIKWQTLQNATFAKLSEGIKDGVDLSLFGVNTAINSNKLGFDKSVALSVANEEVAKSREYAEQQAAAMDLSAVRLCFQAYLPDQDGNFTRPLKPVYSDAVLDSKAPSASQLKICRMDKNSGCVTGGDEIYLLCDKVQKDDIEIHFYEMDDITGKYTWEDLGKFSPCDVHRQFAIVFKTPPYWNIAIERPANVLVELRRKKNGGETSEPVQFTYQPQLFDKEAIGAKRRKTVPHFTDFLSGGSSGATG

[3] = target: T3, GST-Nv-NF-kB (Ser allele) (Nematostella vectensis, UniProt A7UNT2 2-411)
T3 sequence: T2 sequence with Q21R, C66S, S207N, E215Q, V217A, E225K, A268E, D399E

[4] = target: T4, GST-Co-NF-kB (Capsaspora owczarzaki, UniProt F1ARL5 200-546)
T4 sequence: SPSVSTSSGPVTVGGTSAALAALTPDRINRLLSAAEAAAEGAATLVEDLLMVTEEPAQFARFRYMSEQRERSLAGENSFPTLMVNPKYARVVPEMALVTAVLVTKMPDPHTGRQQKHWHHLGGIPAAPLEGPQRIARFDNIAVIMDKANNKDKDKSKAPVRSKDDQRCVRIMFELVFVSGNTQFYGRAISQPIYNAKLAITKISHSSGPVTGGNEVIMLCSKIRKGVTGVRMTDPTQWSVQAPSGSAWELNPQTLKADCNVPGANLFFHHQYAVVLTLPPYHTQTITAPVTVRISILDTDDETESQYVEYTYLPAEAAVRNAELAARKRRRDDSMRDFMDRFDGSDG

[5] = target: T5, GST-Dm-Relish (Drosophila melanogaster, UniProt Q94527 99-473)
T5 sequence: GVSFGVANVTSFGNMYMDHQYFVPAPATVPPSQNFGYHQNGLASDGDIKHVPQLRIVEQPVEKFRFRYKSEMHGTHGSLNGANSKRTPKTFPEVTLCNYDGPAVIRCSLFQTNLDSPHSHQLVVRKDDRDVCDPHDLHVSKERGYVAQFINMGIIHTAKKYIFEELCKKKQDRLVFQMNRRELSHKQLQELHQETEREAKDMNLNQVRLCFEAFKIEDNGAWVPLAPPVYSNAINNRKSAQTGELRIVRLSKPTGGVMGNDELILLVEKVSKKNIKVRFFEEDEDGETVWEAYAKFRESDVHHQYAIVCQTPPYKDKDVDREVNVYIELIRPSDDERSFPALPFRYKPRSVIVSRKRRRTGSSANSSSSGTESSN

[6] = target: T6, GST-Aq-NF-kB (Amphimedon queenslandica, UniProt A9Y5G7 2-389)
T6 sequence: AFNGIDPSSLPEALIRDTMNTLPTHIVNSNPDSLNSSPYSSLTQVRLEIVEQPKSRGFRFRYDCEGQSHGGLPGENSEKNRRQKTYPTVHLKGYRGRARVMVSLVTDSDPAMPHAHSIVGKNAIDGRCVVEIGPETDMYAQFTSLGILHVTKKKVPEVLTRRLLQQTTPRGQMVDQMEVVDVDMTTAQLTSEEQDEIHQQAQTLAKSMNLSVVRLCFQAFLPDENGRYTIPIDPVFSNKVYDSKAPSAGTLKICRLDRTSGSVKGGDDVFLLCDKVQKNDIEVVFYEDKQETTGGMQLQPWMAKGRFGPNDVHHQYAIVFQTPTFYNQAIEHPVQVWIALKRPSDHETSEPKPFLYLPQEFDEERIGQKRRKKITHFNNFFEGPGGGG

[7] = target: GST-Hu-p50 (Homo sapiens, UniProt P19838 7-356)
Chain of GST-Hu-p50 (P19838 7-356): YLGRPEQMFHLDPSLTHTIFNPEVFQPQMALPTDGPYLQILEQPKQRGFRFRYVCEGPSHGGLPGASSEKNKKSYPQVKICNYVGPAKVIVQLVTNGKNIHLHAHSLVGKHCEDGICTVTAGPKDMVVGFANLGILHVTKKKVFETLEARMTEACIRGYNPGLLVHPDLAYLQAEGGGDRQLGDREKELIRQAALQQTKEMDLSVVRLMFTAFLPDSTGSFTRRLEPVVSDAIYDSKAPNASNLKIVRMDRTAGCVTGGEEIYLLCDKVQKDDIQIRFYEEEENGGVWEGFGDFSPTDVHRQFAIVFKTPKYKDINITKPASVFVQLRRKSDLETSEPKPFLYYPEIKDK

Sequence | binding signal [1] | binding signal [2] | binding signal [3] | binding signal [4] | binding signal [5] | binding signal [6] | binding signal [7]
CCGATTAACATCACCCGTTCCCCTGATGTTAATCGGGTCTTGATTCGCTTGACGCTGCTG | 5.61 z-score | 4.83 z-score | 6.11 z-score | 4.75 z-score | 1.99 z-score | 3.78 z-score | 3.85 z-score
CCGATTAACATCAGGGAAATTTATGATGTTAATCGGGTCTTGATTCGCTTGACGCTGCTG | 5.86 z-score | 8.28 z-score | 7.67 z-score | 5.84 z-score | 4.1 z-score | 7.49 z-score | 5.55 z-score
CCGATTAACATCAGGGGAATACATGATGTTAATCGGGTCTTGATTCGCTTGACGCTGCTG | 6.98 z-score | 8.02 z-score | 7.97 z-score | 6.18 z-score | 6.02 z-score | 5.87 z-score | 5.42 z-score
CCGATTAACATCAAAGTTTCCCATGATGTTAATCGGGTCTTGATTCGCTTGACGCTGCTG | 2.54 z-score | 4.29 z-score | 3.82 z-score | 4.66 z-score | 2.05 z-score | 4.32 z-score | 3.28 z-score
CCGATTAACATCAAGCATTCCCCTGATGTTAATCGGGTCTTGATTCGCTTGACGCTGCTG | 6.61 z-score | 7.73 z-score | 8.37 z-score | 5.48 z-score | 4.42 z-score | 5.38 z-score | 5.38 z-score
CCGATTAACATCAGGGAGGGAAATGATGTTAATCGGGTCTTGATTCGCTTGACGCTGCTG | 2.6 z-score | 4.76 z-score | 3.78 z-score | 3.79 z-score | 1.23 z-score | 3.72 z-score | 2.8 z-score
CCGATTAACATCAGGGTATTTAATGATGTTAATCGGGTCTTGATTCGCTTGACGCTGCTG | 2.74 z-score | 4.26 z-score | 4.73 z-score | 1.37 z-score | 3.25 z-score | 4.14 z-score | 4.41 z-score
CCGATTAACATCAGGGAAACACCTGATGTTAATCGGGTCTTGATTCGCTTGACGCTGCTG | 5.49 z-score | 6.62 z-score | 6.01 z-score | 2.74 z-score | 6.92 z-score | 7.75 z-score | 5.15 z-score
CCGATTAACATCAAAAATCCCAGTGATGTTAATCGGGTCTTGATTCGCTTGACGCTGCTG | 3.43 z-score | 3.35 z-score | 2.65 z-score | 2.44 z-score | 7.35 z-score | 3.8 z-score | 3.5 z-score
CCGATTAACATCAAAAAAGTCCCTGATGTTAATCGGGTCTTGATTCGCTTGACGCTGCTG | 8.8 z-score | 11.6 z-score | 11.5 z-score | 2.41 z-score | 9.77 z-score | 8.92 z-score | 7.77 z-score
CCGATTAACATCATAAATTCCCATGATGTTAATCGGGTCTTGATTCGCTTGACGCTGCTG | 2.62 z-score | 5.12 z-score | 5.22 z-score | 3.32 z-score | 5.06 z-score | 3.71 z-score | 4.37 z-score
CCGATTAACATCAGGGGGAGTAATGATGTTAATCGGGTCTTGATTCGCTTGACGCTGCTG | 5.68 z-score | 4.54 z-score | 5.56 z-score | 6.83 z-score | 3.45 z-score | 4.18 z-score | 5.72 z-score
CCGATTAACATCAGGGGAACGCATGATGTTAATCGGGTCTTGATTCGCTTGACGCTGCTG | 5.31 z-score | 5.4 z-score | 6.49 z-score | 4.99 z-score | 2.68 z-score | 3.75 z-score | 4.2 z-score
CCGATTAACATCAGAGTTCCCCCTGATGTTAATCGGGTCTTGATTCGCTTGACGCTGCTG | 7.64 z-score | 7.87 z-score | 8.12 z-score | 8.96 z-score | 7 z-score | 6.05 z-score | 6.39 z-score
CCGATTAACATCAAAACCCCCCATGATGTTAATCGGGTCTTGATTCGCTTGACGCTGCTG | 8.56 z-score | 6.62 z-score | 6.57 z-score | 4.66 z-score | 9.53 z-score | 7.39 z-score | 6.77 z-score
CCGATTAACATCAATAATTCCCCTGATGTTAATCGGGTCTTGATTCGCTTGACGCTGCTG | 8.52 z-score | 10.6 z-score | 11.8 z-score | 8.63 z-score | 7.98 z-score | 7.59 z-score | 6.96 z-score
CCGATTAACATCAATTTCCCACCTGATGTTAATCGGGTCTTGATTCGCTTGACGCTGCTG | 2.39 z-score | 3.38 z-score | 3.89 z-score | 2.84 z-score | 1.17 z-score | 2.26 z-score | 2.74 z-score
CCGATTAACATCAGGGGAGACCCTGATGTTAATCGGGTCTTGATTCGCTTGACGCTGCTG | 6.47 z-score | 4.51 z-score | 4.3 z-score | 3.35 z-score | 6.91 z-score | 6.37 z-score | 3.38 z-score
CCGATTAACATCAGGGGACCACCTGATGTTAATCGGGTCTTGATTCGCTTGACGCTGCTG | 4.71 z-score | 3.46 z-score | 2.99 z-score | 2.22 z-score | 6.1 z-score | 4.66 z-score | 3.71 z-score
CCGATTAACATCAAATATCCCCTTGATGTTAATCGGGTCTTGATTCGCTTGACGCTGCTG | 8.05 z-score | 8.3 z-score | 9.01 z-score | 3.88 z-score | 6.97 z-score | 6.2 z-score | 6.19 z-score
CCGATTAACATCAGGGGAAGAACTGATGTTAATCGGGTCTTGATTCGCTTGACGCTGCTG | 4.9 z-score | 5.96 z-score | 6.48 z-score | 6.9 z-score | 9.56 z-score | 5.61 z-score | 4.93 z-score
CCGATTAACATCACAGAACCCCCTGATGTTAATCGGGTCTTGATTCGCTTGACGCTGCTG | 7.53 z-score | 5.51 z-score | 7.39 z-score | 2.33 z-score | 7.46 z-score | 5.42 z-score | 6.43 z-score
CCGATTAACATCAGGGAAATCAATGATGTTAATCGGGTCTTGATTCGCTTGACGCTGCTG | 2.16 z-score | 3.6 z-score | 4.65 z-score | 3.49 z-score | 1.09 z-score | 2.67 z-score | 2.57 z-score
CCGATTAACATCAGGGGGGACGATGATGTTAATCGGGTCTTGATTCGCTTGACGCTGCTG | 5.01 z-score | 4.55 z-score | 4.5 z-score | 5.85 z-score | 3.77 z-score | 4.63 z-score | 3.85 z-score
